Counter-ions that a name gives are not always drawn. ± gives the standard deviation of the averaged measurements.
Key:
[1] = test system: Saccharomyces cerevisiae BY4741 SeMeCo community; experiment: mean cell size (pixel area) (pixels); higher = larger cells; settings: 10 µM; 24 h; SM minimal medium
How it was run: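 A four-plasmid fluorescent Saccharomyces cerevisiae BY4741 community was tested; each plasmid complements one auxotrophy and carries a fluorescent marker. An overnight preculture at OD600 = 1.0 was diluted to OD600 = 0.3, and 70 µl was added to 384-well plates acoustically predosed with drug (final 10 µM) in SM medium for 24 h. Cells were fixed with paraformaldehyde and imaged by automated confocal microscopy, with analysis in Harmony. Mean cell pixel area per well is averaged over 3 replicates. Same SeMeCo high-content imaging drug screen: Selleck FDA-approved drugs at 10 µM, 24 h in SM medium, 384-well plates, 3 replicates.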

[2] = test system: Saccharomyces cerevisiae BY4741 SeMeCo community; experiment: z-score of prototroph abundance vs DMSO median; higher = larger share of this subpopulation than in DMSO controls; settings: 10 µM; 24 h; SM minimal medium; subpopulation (auxotrophy): Prototroph
How it was run: (§1)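 Automated confocal microscopy of paraformaldehyde-fixed cells was used to follow a Saccharomyces cerevisiae BY4741 community carrying four plasmids, each restoring one auxotrophy and encoding a distinct fluorescent protein. The community was pre-grown overnight to OD600 1.0, diluted to 0.3, and added at 70 µl to 384-well plates acoustically predosed with library drugs (10 µM final) for 24 h of growth in minimal SM medium. Single-auxotroph fluorescent strains set thresholds and autofluorescence correction, and each subpopulation's abundance was scored as a z-score against the vehicle-well median.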

[3] = test system: Saccharomyces cerevisiae BY4741 SeMeCo community; experiment: z-score of subpopulation abundance vs DMSO median, subpopulation auxotrophic for M; higher = larger share of this subpopulation than in DMSO controls; settings: 10 µM; 24 h; SM minimal medium; subpopulation (auxotrophy): M
How it was run: as §1

[4] = test system: Saccharomyces cerevisiae BY4741 SeMeCo community; experiment: z-score of subpopulation abundance vs DMSO median, subpopulation auxotrophic for L; higher = larger share of this subpopulation than in DMSO controls; settings: 10 µM; 24 h; SM minimal medium; subpopulation (auxotrophy): L
How it was run: as §1

[5] = test system: Saccharomyces cerevisiae BY4741 SeMeCo community; experiment: z-score of subpopulation abundance vs DMSO median, subpopulation auxotrophic for U; higher = larger share of this subpopulation than in DMSO controls; settings: 10 µM; 24 h; SM minimal medium; subpopulation (auxotrophy): U
How it was run: as §1

[6] = test system: Saccharomyces cerevisiae BY4741 SeMeCo community; experiment: z-score of subpopulation abundance vs DMSO median, subpopulation auxotrophic for H; higher = larger share of this subpopulation than in DMSO controls; settings: 10 µM; 24 h; SM minimal medium; subpopulation (auxotrophy): H
How it was run: as §1

[7] = test system: Saccharomyces cerevisiae BY4741 SeMeCo community; experiment: z-score of subpopulation abundance vs DMSO median, subpopulation auxotrophic for LU; higher = larger share of this subpopulation than in DMSO controls; settings: 10 µM; 24 h; SM minimal medium; subpopulation (auxotrophy): LU
How it was run: as §1

[8] = test system: Saccharomyces cerevisiae BY4741 SeMeCo community; experiment: z-score of subpopulation abundance vs DMSO median, subpopulation auxotrophic for LM; higher = larger share of this subpopulation than in DMSO controls; settings: 10 µM; 24 h; SM minimal medium; subpopulation (auxotrophy): LM
How it was run: as §1

[9] = test system: Saccharomyces cerevisiae BY4741 SeMeCo community; experiment: z-score of subpopulation abundance vs DMSO median, subpopulation auxotrophic for HM; higher = larger share of this subpopulation than in DMSO controls; settings: 10 µM; 24 h; SM minimal medium; subpopulation (auxotrophy): HM
How it was run: as §1

[10] = test system: Saccharomyces cerevisiae BY4741 SeMeCo community; experiment: z-score of subpopulation abundance vs DMSO median, subpopulation auxotrophic for HU; higher = larger share of this subpopulation than in DMSO controls; settings: 10 µM; 24 h; SM minimal medium; subpopulation (auxotrophy): HU
How it was run: as §1

[11] = test system: Saccharomyces cerevisiae BY4741 SeMeCo community; experiment: z-score of subpopulation abundance vs DMSO median, subpopulation auxotrophic for UM; higher = larger share of this subpopulation than in DMSO controls; settings: 10 µM; 24 h; SM minimal medium; subpopulation (auxotrophy): UM
How it was run: as §1

[12] = test system: Saccharomyces cerevisiae BY4741 SeMeCo community; experiment: z-score of subpopulation abundance vs DMSO median, subpopulation auxotrophic for HL; higher = larger share of this subpopulation than in DMSO controls; settings: 10 µM; 24 h; SM minimal medium; subpopulation (auxotrophy): HL
How it was run: as §1

[13] = test system: Saccharomyces cerevisiae BY4741 SeMeCo community; experiment: z-score of subpopulation abundance vs DMSO median, subpopulation auxotrophic for HLU; higher = larger share of this subpopulation than in DMSO controls; settings: 10 µM; 24 h; SM minimal medium; subpopulation (auxotrophy): HLU
How it was run: as §1

[14] = test system: Saccharomyces cerevisiae BY4741 SeMeCo community; experiment: z-score of subpopulation abundance vs DMSO median, subpopulation auxotrophic for HLM; higher = larger share of this subpopulation than in DMSO controls; settings: 10 µM; 24 h; SM minimal medium; subpopulation (auxotrophy): HLM
How it was run: as §1

[15] = test system: Saccharomyces cerevisiae BY4741 SeMeCo community; experiment: z-score of subpopulation abundance vs DMSO median, subpopulation auxotrophic for LUM; higher = larger share of this subpopulation than in DMSO controls; settings: 10 µM; 24 h; SM minimal medium; subpopulation (auxotrophy): LUM
How it was run: as §1

[16] = test system: Saccharomyces cerevisiae BY4741 SeMeCo community; experiment: z-score of subpopulation abundance vs DMSO median, subpopulation auxotrophic for HLUM; higher = larger share of this subpopulation than in DMSO controls; settings: 10 µM; 24 h; SM minimal medium; subpopulation (auxotrophy): HLUM
How it was run: as §1

[17] = test system: Saccharomyces cerevisiae BY4741 SeMeCo community; experiment: z-score of subpopulation abundance vs DMSO median, subpopulation auxotrophic for HUM; higher = larger share of this subpopulation than in DMSO controls; settings: 10 µM; 24 h; SM minimal medium; subpopulation (auxotrophy): HUM
How it was run: as §1

| Compound | mean cell size [1] | z-score of prototroph abundance [2] | z-score of subpopulation abundance [3] | z-score of subpopulation abundance [4] | z-score of subpopulation abundance [5] | z-score of subpopulation abundance [6] | z-score of subpopulation abundance [7] | z-score of subpopulation abundance [8] | z-score of subpopulation abundance [9] | z-score of subpopulation abundance [10] | z-score of subpopulation abundance [11] | z-score of subpopulation abundance [12] | z-score of subpopulation abundance [13] | z-score of subpopulation abundance [14] | z-score of subpopulation abundance [15] | z-score of subpopulation abundance [16] | z-score of subpopulation abundance [17] |
| --- | --- | --- | --- | --- | --- | --- | --- | --- | --- | --- | --- | --- | --- | --- | --- | --- | --- |
| Clc1ccc(C(Cn2ccnc2)OCc2csc3c(Cl)cccc23)c(Cl)c1 (stereo not given) [Sertaconazole nitrate] | 12.5 ± 0.29 | -8.82 | -9.36 | 1.38 | 0.4 | 36.6 | 1.93 | -3.39 | 0.2 | 14.5 | -2.33 | 16.1 | 11.1 | 28.5 | 2.6 | 28.5 |  |
| Cc1ccc(S(=O)(=O)NC(=O)NN2CC3CCCC3C2)cc1 (stereo not given) [Gliclazide] | 12.6 ± 0.2 | 0.12 | 0.04 | -0.2 | -0.1 | -0.29 | -0.08 | -0.15 | 0.02 | -0.25 | 0.59 | 0.12 | -0.52 | -0.16 | -0.57 | -0.17 |  |
| CCC[C@@H]1C[C@@H](C(=O)N[C@@H]([C@H]2O[C@H](SC)[C@H](O)[C@@H](O)[C@H]2O)[C@@H](C)O)N(C)C1 [Lincomycin HCl] | 12.4 ± 0.14 | 0.69 | 0.32 | -0.98 | -0.24 |  | -0.63 | -0.14 |  | -0.73 | 0.19 | -0.34 | -0.34 | -0.77 | -0.87 | -0.36 |  |
| CN1CC2c3ccccc3Oc3ccc(Cl)cc3C2C1 (stereo not given) [Asenapine maleate] | 12.34 ± 0.11 | 0.14 | -0.45 | 1.05 |  |  | 0.61 | 0.5 | -0.76 | -0.59 | -0.2 | 0.5 | 0.37 | -0.53 | 0.42 | 0.32 |  |
| CC(c1cc2ccccc2s1)N(O)C(N)=O (stereo not given) [Zileuton] |  | 0.05 | 0.27 | 0.85 |  | -0.65 | 0.65 | 0.16 | -0.32 | -0.39 | 0.34 | -0.17 | 0.44 | 0.43 | 0.12 |  |  |
| Clc1ccc(CSC(Cn2ccnc2)c2ccc(Cl)cc2Cl)cc1 (stereo not given) [Sulconazole Nitrate] | 12.1 ± 0.16 | -9.61 | -2.96 | -0.34 | 1.17 | 22 | -2.59 | -2.53 | 2.74 |  | 5.19 |  | 7.54 | 24.7 | 0.84 | 10.5 |  |
| CC/C=C(\C(=O)N[C@@H]1C(=O)N2C(C(=O)OCOC(=O)C(C)(C)C)=C(COC(N)=O)CS[C@H]12)c1csc(N)n1 [Cefcapene Pivoxil Hydrochloride] | 12.3 ± 0.31 | -1.27 | 0.11 | 0.38 | 0.38 |  | 0.9 | 0.55 | 1.27 | 1 | 0.67 | 0.18 | -0.22 |  | 0.63 | 0.1 | 1.18 |
| Oc1cccc(O)c1 [Resorcinol] | 12.4 ± 0.22 | 0.94 | -0.66 | -0.23 |  | -0.05 | -1.33 | -0.4 | -0.29 |  | -0.77 | -0.43 | 0 | -0.64 | -0.89 | -0.65 |  |
| O=C(Nc1cccc(C2=NCCN2)c1)Nc1cccc(C2=NCCN2)c1 [Imidocarb dipropionate] |  | 0.72 | -1.19 | -0.04 | 0.07 |  | 0.44 | -0.28 | -0.79 | 0.05 | -0.26 | -0.57 | 0.17 | -0.49 | -0.67 | 0.13 |  |
| COc1cccc(-c2c(C)n(Cc3c(F)cccc3C(F)(F)F)c(=O)n(C[C@H](NCCCC(=O)O)c3ccccc3)c2=O)c1F [Elagolix Sodium] | 12.5 ± 0.27 | 0.61 | -0.72 | -0.55 | 0.24 |  | -0.52 |  | -0.13 | 0.74 | -0.27 | 0.13 | -0.37 | -0.27 | -0.77 | -0.29 |  |
| Clc1ccc(COC(Cn2ccnc2)c2ccc(Cl)cc2Cl)cc1 (stereo not given) [Econazole] | 11.9 ± 0.17 | -7.96 | -1.6 | -1.62 | 0.12 | 20.3 | -0.93 | -1.56 | 2.71 | 5.61 | 9.39 | 12.8 | 4.6 |  | 3.58 | 17.3 | 4.19 |
| CC[C@@]1(O)C(=O)OCc2c1cc1n(c2=O)Cc2cc3c(CN(C)C)c(O)ccc3nc2-1 [Topotecan HCl] | 12.5 ± 0.14 |  | 1.3 | 0.17 | -1.89 | 0.59 | -1.86 | 0.34 | 0.51 |  | -1.6 | 0.17 | -0.87 | 0.12 | -0.62 | -0.39 |  |
| O=C([O-])CC(O)(CC(=O)[O-])C(=O)[O-].O=C([O-])CC(O)(CC(=O)[O-])C(=O)[O-].[Bi+3].[K+].[K+].[K+].[K+].[K+] [Bismuth Subcitrate Potassium] |  | 0.38 | -3.84 | 2.37 | -0.49 | 3.24 | 1.34 | -1.07 |  | 2.94 |  |  | 3 | 1.76 | 0.14 | 0.65 |  |
| Nc1ccc(S(=O)(=O)Nc2cnc3ccccc3n2)cc1 [Sulfaquinoxaline sodium] | 12 ± 0.22 | -0.68 | 1.16 | -1.08 | 1.01 | -1.04 | 0.22 | 0.34 | 0.61 | 1.05 | 1.56 | -0.29 | 0.31 |  | 0.81 | -0.23 | 0.79 |
| CCC(C)C1OC2(CCC1C)CC1CC(CC=C(C)C(OC3CC(OC)C(OC4CC(OC)C(O)C(C)O4)C(C)O3)C(C)C=CC=C3COC4C(O)C(C)=CC(C(=O)O1)C34O)O2 (stereo not given) [Ivermectin] |  | -1.61 | -0.12 | -0.07 |  |  | -0.12 | 0.26 | 1.17 | 1.39 | 1.13 | 0.26 | 2.13 | 0.72 | 1.28 | 0.72 |  |

— the supplement of paper PMC8975748
